# Screening data deposited in PubChem BioAssay by The Scripps Research Institute Molecular Screening Center.
# Fam108B inh = Fam108B inhibition, counter-screen for RBBP9 inhibitors | recombinant Fam108B, FP-Rh probe fluorescence polarization | inhibition, % at 9.51 µM | hit rate 0.33% among 300,000;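 active = inhibition above the screen mean inhibition plus 3 SD, computed separately per campaign, cut at about 18% in these data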;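 also: inhibitors lower polarization as less probe binds the enzyme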
# LYPLA2 counter = LYPLA2 (human) inhibition in PME1 counter-screen. hit rate 0.38% among 320,000. AID 2177. inhibition, % at 5.9 µM. O95372. recombinant LYPLA2, FP-Rh probe fluorescence polarization;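 active = inhibition above the screen-wide mean plus 3 SD, limit set per campaign, cut at about 26% in these data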;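 also: 0% = LYPLA2 with DMSO and 100% = wells lacking LYPLA2 enzyme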
# Target sequence (O95372 whole entry, looked up): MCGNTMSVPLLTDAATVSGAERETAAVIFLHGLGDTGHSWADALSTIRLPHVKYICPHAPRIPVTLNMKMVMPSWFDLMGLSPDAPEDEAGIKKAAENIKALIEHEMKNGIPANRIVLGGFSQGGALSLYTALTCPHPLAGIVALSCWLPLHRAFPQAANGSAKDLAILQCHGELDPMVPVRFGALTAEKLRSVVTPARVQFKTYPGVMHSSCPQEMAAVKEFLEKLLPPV
# PAD4 inh = blocks human protein arginine deiminase 4; Q9UM07; recombinant PAD4, RCA probe fluorescence polarization; inhibition, % at 6.36 µM; hit rate 0.41% among 330,000; AID 485272;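 active = percent inhibition above a cutoff equal to the mean of all tested compounds plus 3 SD, cut at about 15% in these data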;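 also: 0% = PAD4 with RCA probe and DMSO and 100% = probe without PAD4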
# PME-1 inh = blocks human protein phosphatase methylesterase 1; inhibition, % at 5.9 µM; AID 2130; Q9Y570; hit rate 0.53% among 320,000; recombinant PME-1, FP-Rh probe fluorescence polarization;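 active = inhibition above the campaign mean of all compounds plus 3 SD, cut at about 26% in these data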;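 also: competitive labeling of PME-1 active site by serine hydrolase directed probe; 0% = PME-1 with DMSO and 100% = wells lacking PME-1 enzyme; inhibitors block probe labeling so polarization falls and inhibition rises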
# Target sequence (Q9Y570 whole entry, looked up): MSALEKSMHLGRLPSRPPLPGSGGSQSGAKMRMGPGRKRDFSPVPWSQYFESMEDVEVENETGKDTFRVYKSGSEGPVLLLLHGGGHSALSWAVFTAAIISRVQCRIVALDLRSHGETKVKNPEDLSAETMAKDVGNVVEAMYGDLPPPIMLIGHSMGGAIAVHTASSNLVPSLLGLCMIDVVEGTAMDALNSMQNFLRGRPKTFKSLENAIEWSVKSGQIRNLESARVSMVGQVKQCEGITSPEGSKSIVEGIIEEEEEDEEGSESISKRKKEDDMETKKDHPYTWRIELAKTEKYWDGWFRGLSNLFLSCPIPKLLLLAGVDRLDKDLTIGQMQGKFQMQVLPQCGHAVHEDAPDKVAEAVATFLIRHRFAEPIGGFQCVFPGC
# LYPLA1 counter = blocks human lysophospholipase 1, a PME1 counter-screen | AID 2174 | inhibition, % at 5.9 µM | hit rate 0.16% among 320,000 | recombinant LYPLA1, FP-Rh probe fluorescence polarization | O75608;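 active = inhibition above the mean of all tested compounds plus 3 SD, set per campaign, cut at about 14% in these data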;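 also: inhibitors block serine hydrolase probe labeling of LYPLA1 so polarization falls; 0% = enzyme with DMSO and 100% = wells lacking LYPLA1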
# GSTO1 counter = blocks human GSTO1 in RBBP9 counter-screen; recombinant GSTO1, activity-based probe fluorescence polarization; inhibition, % at 5.96 µM; hit rate 1.1% among 300,000;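 active = inhibition above the campaign mean inhibition plus 3 SD, cut at about 35% in these data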;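 also: 0% = GSTO1-1 with DMSO and 100% = wells lacking GSTO1-1 enzyme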
# PAD4 confirm = confirmation of human PAD4 inhibitors; hit rate 28% among 1,200; recombinant PAD4, RCA probe fluorescence polarization; shares compounds with PAD4 inh; inhibition, % at 6.36 µM;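 active = mean inhibition across replicates above the hit cutoff set by the earlier primary screen, cut at about 15% in these data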;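 also: inhibitors block active-site labeling by the probe so polarization falls; 0% = PAD4 with probe and DMSO and 100% = probe without PAD4 enzyme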
# Active calls of the source: *; . = not tested or not shown. Most compounds without a hit are left out; they make up all but 1.8% or so of the library.
SMILES,Fam108B inh,LYPLA2 counter,PAD4 inh,PME-1 inh,LYPLA1 counter,GSTO1 counter,PAD4 confirm
Cc1cc2cc(CNC(=O)c3ccc(S(=O)(=O)N4CCCC4)cc3)ccc2n1C,-1.5,-0.5,14.5,1.1,-0.3,5.5,.
O=C(O)[C@H](Cc1ccccc1)NC(=O)N1CCC(Cc2ccccc2)CC1,1.0,2.2,42.0*,-6.7,0.9,1.5,-0.4
CCOc1ccc(NS(=O)(=O)c2ccc(C(=O)NC3CCC(O)CC3)cc2)cc1 (stereo unspecified),6.5,2.6,-1.3,2.8,0.8,0.6,.
CCC(=O)N(Cc1cc(=O)[nH]c2ccccc12)c1ccccc1,3.5,-1.9,21.2*,2.0,-1.0,-4.8,21.9*
S=c1[nH]nc(-c2cc(-c3ccccc3)n[nH]2)n1/N=C/c1cccc(Cl)c1,3.8,2.5,15.5*,24.4,-3.0,3.9,9.3
CC(C)c1ccc(-c2nc3c([nH]2)c(=O)n(C)c(=O)n3C)cc1,-2.2,4.3,5.1,11.9,2.0,-1.1,.
COc1cc(OC)cc(-c2nnc(SCC(=O)N(C(C)C)C(C)C)o2)c1,1.2,-5.0,0.2,0.4,4.3,-0.9,.
c1ccc(Nc2ccccc2Nc2ccccn2)nc1,2.0,11.2,29.5*,4.1,8.1,6.1,3.2
CC(C)c1ccc(N=c2c([N+](=O)[O-])nn(-c3ccc4c(c3)OCCO4)n2O)cc1,-2.1,8.1,18.5*,6.1,-4.2,-2.8,1.9
NC(=O)c1ccc(NC(=O)COC(=O)CCCN2C(=O)c3cccc4cccc(c34)C2=O)cc1,1.9,1.6,-1.6,1.3,-0.3,-0.6,.
COc1ccccc1NC(=O)CCC(=O)OCC(=O)c1ccc(C)c([N+](=O)[O-])c1,-4.6,9.5,-2.2,-3.6,1.8,-2.7,.
CS(=O)(=O)c1ccc(C(=O)Nc2cccc(-c3nc4ccccc4[nH]3)c2)cc1,-8.2,-21.3,28.0*,-26.3,-16.9,-14.1,12.8
COc1ccc(N2CCN(C(=O)COc3ccc4c(C)cc(=O)oc4c3C)CC2)cc1,-0.9,0.7,0.1,0.3,-0.4,3.4,.
O=C(CN1CCCCC1)Nc1ccc(C(F)(F)F)cc1Cl,-1.8,-2.9,18.1*,-6.3,-0.5,-2.5,-5.5
CN1CCS/C1=C/C=C1/SC(=S)N(Cc2ccccc2)C1=O,17.6,7.9,49.2*,13.7,9.8,-10.3,-0.3
N#C/C(=C(/O)c1ccco1)c1nc2ccccc2s1,5.2,-2.3,-4.7,-1.9,3.0,-25.6,.
COC(=O)[C@]1(C)N[C@H](c2ccc(-c3ccc(Cl)c(Cl)c3)c(OC)c2)[C@@H]2C(=O)N(C)C(=O)[C@@H]21,1.1,-1.3,-0.5,-4.8,-9.9,4.4,.
CCOC(=O)[C@@H]1[C@H]2COc3ccccc3[C@H]2N2C(=O)N(c3cccc(Cl)c3)C(=O)[C@]12C,.,.,2.5,.,.,.,.
CN(C)c1ccc(C=Nc2ccccc2)cc1,-0.7,0.7,-1.7,-2.8,0.6,2.2,.
Cc1nnc(N/N=C/c2ccccc2F)n1N,-1.1,-7.3,30.6*,2.8,-4.1,5.8,10.2
COc1cc(C=O)ccc1OCc1ccncc1,1.1,0.5,27.7*,-1.7,-4.2,-1.8,-6.3
Cc1ccccc1NS(=O)(=O)c1nnc(NC(=O)CC(C)C)s1,5.0,0.7,-5.4,-3.5,-3.6,-4.4,.
Cc1nnc(N/N=C/c2ccco2)n1N,-0.1,3.4,23.0*,1.1,0.6,38.3*,-0.7
CCCN(CC(=O)Nc1ccccc1C)C(=O)Cc1c(C)nc2ccccc2c1C,.,4.4,-3.1,-2.5,-0.3,.,.
Cc1cc2cc(CNS(=O)(=O)c3ccccc3)ccc2n1C,5.5,-2.6,18.3*,2.5,3.2,4.7,0.7
SMILES,Fam108B inh,LYPLA2 counter,PAD4 inh,PME-1 inh,LYPLA1 counter,GSTO1 counter,PAD4 confirm
Cc1nnc(N/N=C/c2ccccc2C(F)(F)F)n1N,1.5,0.8,18.5*,-0.9,0.3,2.5,0.3
Fc1ccccc1/C=N/Nc1nn[nH]n1,-4.5,-3.1,3.0,6.6,0.1,3.2,.
CC1(C)Cc2ccccc2C(CSc2ccccc2C(=O)O)=N1,2.5,0.1,20.3*,-3.9,-3.7,12.2,20.1*
CS(=O)(=O)c1cccc(C(=O)Nc2cccc(-c3nc4ccccc4[nH]3)c2)c1,-8.4,-21.9,20.4*,-21.8,-18.3,-23.1,16.4*
COc1ccc(C(=O)Nc2nnc(Cc3ccc(OC)c(OC)c3)s2)c(OC)c1,-0.9,-12.3,22.2*,-2.2,-12.4,28.1,31.6*
CCOc1ccc(C(=O)NN2CCOCC2)cc1,2.3,1.8,-2.5,2.1,-3.0,-3.0,.
C/C(=C\C(=O)c1ccc(F)cc1)Nc1ccc(N2CCOCC2)cc1,11.7,4.1,39.1*,2.2,1.3,7.5,7.0
CCCCC(=O)c1ccc(O)cc1,4.2,4.6,0.5,-1.1,0.1,-3.2,.
CCOc1ccc(NC(=O)C2C(c3ccccc3)C2(Cl)Cl)cc1 (stereo unspecified),0.4,-6.4,2.5,-0.1,-3.7,-1.0,.
COc1ccc(-n2c(C)cc(/C=N/Nc3nnc(C)n3N)c2C)cc1,-1.4,2.7,36.1*,13.2,0.5,45.9*,2.8
CSCCC(NS(=O)(=O)c1ccc(C)cc1)C(=O)NC1CCCCCC1 (stereo unspecified),0.6,5.9,-3.6,-5.1,1.9,6.3,.
COc1ccccc1C(=O)NC(=O)COC(=O)c1ncc(Cl)c(Cl)c1Cl,1.0,-0.7,-0.1,-1.2,0.6,-4.3,.
NC(=O)c1ccc(-n2nnnc2SCC(=O)Nc2ccccc2-c2ccccc2)cc1,4.2,-0.1,16.2*,4.2,3.6,6.6,4.6
COc1ccc(NC(=O)COC(=O)c2cc(Cl)ccc2O)cc1S(=O)(=O)N1CCCCC1,.,1.6,7.5,7.2,-1.1,.,.
Nc1ccc(-c2c3ccc(=O)cc-3oc3cc(O)ccc23)cc1C(=O)O,11.1,7.6,22.5*,9.1,8.2,-2.0,33.4*
CC(C)(CO)NCc1c(OCc2ccc(Cl)cc2)ccc2ccccc12,-1.3,-7.2,-3.2,-1.0,-1.4,8.1,.
CN(C(=O)COC(=O)Cn1cnc2ccccc21)C1CCCCC1,.,.,1.2,.,.,.,.
COc1ccc2c(c1)CCc1cnc(N)nc1-2,5.9,-3.3,-0.3,3.3,0.0,2.4,.
Cc1cc2cc(CNC(=O)c3ccc(S(=O)(=O)N4CCCCC4)cc3)ccc2n1C,-0.7,-6.3,31.1*,-7.1,-0.4,-2.2,-3.1
COc1cc(OC)cc(-c2c(-c3cccs3)c3cc(-c4cnc(OC)nc4)ccc3n2C)c1,.,6.2,3.5,-0.7,1.2,.,.
COc1ccc(C2=Nn3c(nnc3-c3cccnc3)SC2)cc1OC,1.3,2.1,22.4*,0.6,2.4,-1.5,6.6
CN(C)S(=O)(=O)c1cccc(NC(=O)CCCc2nc3ccccc3c(=O)[nH]2)c1,2.7,2.6,28.9*,12.0,2.4,-1.9,7.0
